Source: PubChem BioAssay
HPGD inh – qHTS Assay for Inhibitors of HPGD (15-Hydroxyprostaglandin Dehydrogenase) | AID 894, 2007 | Potency, µM, without a hit: at the highest dose activity change, negative = inhibition, most hits filed as inhibitors | 15-hydroxyprostaglandin dehydrogenase [NAD(+)] (Homo sapiens), P15428 | 4.3% of 150,000 active | purified HPGD, NADH fluorescence kinetic, PGE2 substrate; active means well fitted inhibition curve with a large enough effect, not every such curve was filed as active; inconclusive means small, poorly fitted or top-dose-only effect, or another doubt; inactive means no such curve, though single readings can be large or run the other way; further: on the % scale 0 is the no-effect control and ±100 the full control effect
Target sequence (P15428 whole entry, looked up): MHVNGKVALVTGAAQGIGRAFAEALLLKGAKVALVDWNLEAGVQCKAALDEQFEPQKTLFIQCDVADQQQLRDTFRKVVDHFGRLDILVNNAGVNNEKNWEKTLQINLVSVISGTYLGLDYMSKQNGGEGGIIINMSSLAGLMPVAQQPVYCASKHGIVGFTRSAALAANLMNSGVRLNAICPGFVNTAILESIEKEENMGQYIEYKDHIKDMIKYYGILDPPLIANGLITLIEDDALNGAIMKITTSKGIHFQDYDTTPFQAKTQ
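NADH formation kinetics: reaction with 30 uM PGE2 and 1 mM NAD+ (final), 20 nM enzyme, Tris-HCl pH 8 with Tween 20, after 15 min compound preincubation at room temperature. Fluorescence change, last versus first of five reads.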
HTT cytoprotect – qHTS Multiplex Assay to Identify Dual Action Probes in a Cell Model of Huntington: Cytoprotection (ATP). PC12 HTT-Q103 induced, cytoprotection, ATP luminescence, 40 h. Potency, µM (top dose mostly 56.4 µM), without a hit: cytoprotection (ATP increase), actives largely listed as activators. 0.14% of 230,000 active; further: % of control where 0% means no effect; nearly all actives have a fitted effect of over 45% in size
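Huntington model: PC12 line, ecdysone-inducible HTTQ103 exon1–GFP, tebufenozide 100 nM. Test articles in a dose series. Endpoint luminescence from cellular ATP.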
HTT aggregate – qHTS Multiplex Assay to Identify Dual Action Probes in a Cell Model of Huntington: Aggregate Formation (GFP). PC12 HttQ103-GFP aggregates, Acumen cytometry, 40 h. Potency, µM (highest dose often 46.1 µM), for inactives: at the top dose activity change, negative = inhibition, hits mostly inhibitors. 1.1% of 220,000 active. AID 1688, 2009; further: on the % scale 0 is the no-effect control and ±100 the full control effect; nearly all actives have a fitted effect of over 60% in size
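Quantitative HTS on tebufenozide-induced (100 nM) PC12 cells stably expressing polyQ103 Huntingtin exon 1–GFP. Reduction of bright GFP aggregates, detected by laser scanning cytometry after lysis, identified actives across the titration.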
Lamin A splicing – qHTS Assay for Modulators of Lamin A Splicing. Potency, µM (series often up to 46.1 µM), inactives show top-dose ratio change, negative = inhibition, most hits filed as inhibitors. HeLa LMNA splicing GFP/RFP minigene ratio, 48 h. 0.01% of 200,000 active; active means well fitted inhibition curve with a large enough effect in the signal ratio, with a control signal flat, not every such curve was filed as active; inconclusive means small, poorly fitted or top-dose-only effect, or effect the other way, or a change in a side signal; the % refers to the signal ratio; further: on the % scale 0 is the no-effect control and ±100 the full control effect
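Read-out is the ratio of GFP to DsRed2 object intensity, acquired by 488 nm laser-scanning cytometry on HeLa lamin A-EGFP minigene reporter cells. Compound incubation 48 hrs at 37 °C in Opti-MEM with 2% FBS; DMSO 0.5% final.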
ALDH1A1 inh – qHTS Assay for Inhibitors of Aldehyde Dehydrogenase 1 (ALDH1A1); Potency, µM (titrated, usually from 75.3 µM), for inactives: at the highest dose activity, negative = inhibition, usual class: inhibitors; Purified ALDH1A1, NADH fluorescence, propionaldehyde substrate; 7.3% of 220,000 active; AID 1030, 2008; active means well fitted inhibition curve with a large enough effect, not every such curve was filed as active; inconclusive means small, poorly fitted or top-dose-only effect, or another doubt; inactive means no such curve, though single readings can be large or run the other way;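 further: plate controls were no enzyme wells and a reference inhibitor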
Target sequence (P00352 whole entry, looked up): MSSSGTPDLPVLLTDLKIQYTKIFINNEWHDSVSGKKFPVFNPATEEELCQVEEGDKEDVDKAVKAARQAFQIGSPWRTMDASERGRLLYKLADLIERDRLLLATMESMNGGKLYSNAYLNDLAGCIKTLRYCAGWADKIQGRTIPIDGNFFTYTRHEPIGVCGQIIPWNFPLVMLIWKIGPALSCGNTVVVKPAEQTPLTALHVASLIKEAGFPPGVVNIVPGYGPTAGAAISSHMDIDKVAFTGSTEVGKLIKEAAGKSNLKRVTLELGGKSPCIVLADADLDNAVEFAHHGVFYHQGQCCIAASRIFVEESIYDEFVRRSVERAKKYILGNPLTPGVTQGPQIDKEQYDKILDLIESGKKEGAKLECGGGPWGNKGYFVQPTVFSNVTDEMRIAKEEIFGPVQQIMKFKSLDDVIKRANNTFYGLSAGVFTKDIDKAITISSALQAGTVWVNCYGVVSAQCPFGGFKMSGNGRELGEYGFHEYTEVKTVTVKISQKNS
Luc counter – Counterscreen for Luciferase (Kinase-Glo TM) Inhibition. Kinase-Glo luciferase, ATP luminescence, 8 min. Luciferin 4-monooxygenase (Photuris pensylvanica), Q27757. Potency, µM (series often up to 38.3 µM), without a hit: top-dose activity change, negative = inhibition, actives largely listed as inhibitors. 0.28% of 200,000 active; further: on the % scale 0 is the no-effect control and ±100 the full control effect; nearly all actives have a fitted effect of over 60% in size
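Recombinant Kinase-Glo luciferase, 10 uM ATP (linear range), luciferin; imidazole pH 7.2 / KCl / MgCl2 / Tween / BSA buffer; 8 min RT; luminescence.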
The depositor's hits bear a star; ? = inconclusive; . = no result shown; [ ] = another dose, or the depositor's remark. Only some compounds are listed: those with a hit (about 9% of all), similar ones and a draw of the others. Unless noted, the call rests on the fitted dose curve; in most records, active means well fitted curve in the direction sought with a large enough effect; inconclusive means small, poorly fitted or top-dose-only effect, or another doubt; inactive means no such curve, though single readings can be large; an effect the other way counts as inactive or inconclusive. Potency means the concentration at half of the fitted maximal effect.

SMILES | HPGD inh | HTT cytoprotect | HTT aggregate | Lamin A splicing | ALDH1A1 inh | Luc counter
Cc1ccc(/C(O)=C2/C(=O)C(=O)N(CCCn3ccnc3)C2c2ccccn2)cc1 (configuration not stated) | 1% | 0% | 9% | 6% | 6% | -1%
Cc1cc(C)n(CCc2nc3c4ccccc4n(CC#N)c(=O)n3n2)n1 | -9% | 6% | 3% | 16% | 11µM* | -2%
Cc1ccc(Nc2nc3nonc3[nH]c2=O)cc1Cl | . | -122% | 22µM* | -2%[9.22 µM] | ? | -1%
C=CCNC(=O)c1ccc(CNS(=O)(=O)c2ccc(NC(C)=O)cc2)cc1 | 20µM* | 13% | 26% | 9% | -5% | -1%
Cc1csc(NC(=O)c2cc(C)oc2C)n1 | 18µM* | -18% | 2% | 10% | -2% | ?
CCOc1ccc(-c2nnn(CC(=O)c3ccc4c(c3)OCCO4)n2)cc1 | -25% | -13% | -6% | ? | ? | 0%
Cc1c(=O)n(OCc2ccccn2)c2ccccc2[n+]1[O-] | -25% | 0%[0.074 µM] | 3% | -9% | ? | 16%
O=C(/C=C/c1ccccc1)c1ccc(NC2=NCCCS2)cc1 | 14µM* | . | 6% | 6% | -7% | 9%
COc1ccc(CN2CCN(Cc3cccc4nonc34)CC2CCO)c(C)c1C (configuration not stated) | . | 15%[10 µM] | 5%[9.22 µM] | ? | -10% | 0%
CCOC(=O)CSc1nc2ccc(Nc3nc(N4CCOCC4)nc(N4CCOCC4)n3)cc2s1 | ? | -19%[10 µM] | 14% | -18% | -2% | 6%
CCOC(=O)c1c(C)nc2sc3c(=O)n(-c4ccc(C(C)=O)cc4)cnc3c2c1-c1ccc(OC)cc1 | -8% | 5%[10 µM] | 15% | -6% | ? | 5%
N#Cc1c(NC(=O)c2cc(-n3cnnc3)ccc2Cl)sc2c1CCCC2 | -11% | -14%[0.074 µM] | -13% | ? | 13µM* | 3%
COc1ccccc1NC(=O)Cc1csc(N)n1 | -8% | -2%[10 µM] | -14% | 10% | 8% | 0%
O=C(NC1CCCCC1)c1nn2c(C(F)(F)F)cc(-c3ccco3)nc2c1Br | -12% | -22% | 4% | 7% | 22µM* | -5%
COc1cccc(CN2CCN(C3CCOCC3)CC2CCO)c1 (configuration not stated) | . | 7%[10 µM] | -4%[9.22 µM] | . | . | .
CCOc1ccc(NC(=O)CCn2nc(C)c(S(=O)(=O)N3CCCCC3)c2C)cc1 | . | . | . | 2%[46 µM] | . | .
O=C(NCc1cccs1)c1nc2c(nnn2Cc2ccccc2Cl)c(=O)[nH]1 | 6.3µM* | -3%[10 µM] | ? | ? | -1% | 0%
CCc1ccc(C(C)NC(=O)Cn2cnc3c(=O)n(C)c(=O)n(C)c32)cc1 (configuration not stated) | -11% | 16%[10 µM] | -18% | -14% | 28µM* | -2%
CC1CCC/C(=C\Nc2ccc3c(c2)OCO3)C1=O (configuration not stated) | ? | -18% | 14% | 3% | 13µM* | -20%
COc1cc(OC)c2c(=O)c(-c3ccccc3)c(C)oc2c1OC | -1% | . | . | -5% | 14µM* | 0%
COc1cc(/C=C2/SC(=S)N(CC3CCCO3)C2=O)ccc1O (configuration not stated) | 25µM* | -8%[10 µM] | 18% | -4% | 0.14µM* | -10%
C=CCNC(=O)c1ccccc1NC(=O)c1cccc2ccccc12 | -19% | -2% | -3% | -16% | ? | -5%
O=C(CCN1C(=O)/C(=C/c2cccs2)SC1=S)NC1=NCCS1 | -13% | ? | 23% | -16% | ? | -1%
O=C(NCC1CCCO1)C(=Cc1cccc([N+](=O)[O-])c1)C(=O)NCC1CCCO1 (configuration not stated) | -12% | ? | ? | ? | -2% | 0%
Cc1c(-c2ncn[nH]2)sc(C#N)c1-c1ccccc1 | . | -19% | -13% | -2%[9.22 µM] | 25µM* | 4%
SMILES | HPGD inh | HTT cytoprotect | HTT aggregate | Lamin A splicing | ALDH1A1 inh | Luc counter
COc1cc(OC)cc(-c2n[nH]c(=S)n2-c2ccc3c(c2)OCO3)c1 | 25µM* | -5%[10 µM] | 7% | 2% | 5% | 1%
Cc1ccc(Oc2ccc(C(=O)NCc3ccncc3)cc2)cc1 | . | -96% | 11µM* | 5%[9.22 µM] | -5% | 5%
Cc1ccc(NC(=O)c2cc(NC(=O)C3CC=CCC3C(=O)O)ccc2N2CCOCC2)cc1 (configuration not stated) | -10% | -1% | 10% | 0% | 13µM* | 2%
CSCC[C@@H](Nc1nc(-c2ccccc2)nc2c1oc1ccccc12)C(=O)O | -12% | -5%[10 µM] | -7% | -12% | 11µM* | 2%
C(=N\N1CCN(c2ccccn2)CC1)/c1ccco1 | . | -11%[10 µM] | -3% | . | 18µM* | -14%
COC(=O)c1cccc(COC(=O)c2cccnc2SC)c1 | -7% | -15% | 17% | 6% | 8% | -3%
COc1ccc(Oc2nc3ccccc3n(C)c2=O)cc1 | -9% | 16%[10 µM] | ? | -9% | 4% | 0%
Nn1c(SCC(=O)Nc2ccc3c(c2)OCO3)nnc1-c1ccccc1 | 2% | -3%[10 µM] | 5% | 10% | -15% | 0%
COc1cccc(NC(=O)Cn2cc(C#N)c3ccccc32)c1 | -5% | 15%[10 µM] | -15% | -2% | -1% | 5%
Cc1nn(C(C)C(=O)Nc2ccc(Cl)cn2)c(C)c1[N+](=O)[O-] (configuration not stated) | -1% | -17% | -9% | 4% | 2% | -6%
Cc1sc2nc(C(C)C)nc(SCC(=O)N3CCN(C(=O)c4ccco4)CC3)c2c1C | -4% | 0% | -11% | -18% | ? | 4%
CCCCn1cnc2sc(-c3ccccc3)cc2c1=O | ? | -65% | -13% | 2% | ? | -1%
CCOC(=O)c1cc(-c2c(Cl)cccc2Cl)no1 | . | 5%[10 µM] | 16%[9.22 µM] | . | -1% | .
O=C(CSc1nnc(SCc2ccccc2)s1)NNC(=S)Nc1ccccc1 | 10µM* | -7%[1.9 µM] | 2% | -10% | 3.2µM* | 6%
COc1cccc(NC(=O)CSc2nnc(Cc3cccn3C)n2-c2ccc(F)cc2)c1 | -22% | -13% | 23% | -12% | 14µM* | -2%
